# From PubChem BioAssay
# VP16 counter: counter-screen for ROR gamma inhibitors: Gal4-VP16 reporter; Drosophila S2 Gal4-VP16 UAS-luciferase, luminescence, 20 h; Potency, µM (series often up to 53.6 µM), inactives show top-dose activity, negative = inhibition, most hits filed as inhibitors; 310,000 tested, 3.5% active; AID 2546;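 further: Gal4-VP16 expression switched on by copper sulfate through the metallothionein promoter; nearly all actives have a fitted effect of over 50% in size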
# RORgamma inh: ROR gamma (mouse) transcription inhibition | 310,000 tested, 5.4% active | P51450 | Drosophila S2 Gal4-RORgamma UAS-luciferase reporter, 20 h | Potency, µM (titrated, usually from 53.6 µM), for the others: at the top dose activity change, negative = inhibition, usual class: inhibitors; further: nearly all actives have a fitted effect of over 60% in size
#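 Drosophila Schneider cells stably carrying a metallothionein-driven Gal4 DBD–ROR gamma fusion and a UAS-Photinus luciferase reporter were exposed to compound for 1 hr, then induced with copper sulfate (700 uM final) for 20 hr at ambient temperature before luminescence reading.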
# 12-LOX inh: inhibitors of human 12S-lipoxygenase ALOX12; purified 12hLO, xylenol orange hydroperoxide absorbance; Potency, µM (highest dose often 108 µM), for the others: at the highest dose activity change, negative = inhibition, hits mostly inhibitors; P18054; 580,000 tested, 1.1% active
# Target sequence (P18054 whole entry, looked up): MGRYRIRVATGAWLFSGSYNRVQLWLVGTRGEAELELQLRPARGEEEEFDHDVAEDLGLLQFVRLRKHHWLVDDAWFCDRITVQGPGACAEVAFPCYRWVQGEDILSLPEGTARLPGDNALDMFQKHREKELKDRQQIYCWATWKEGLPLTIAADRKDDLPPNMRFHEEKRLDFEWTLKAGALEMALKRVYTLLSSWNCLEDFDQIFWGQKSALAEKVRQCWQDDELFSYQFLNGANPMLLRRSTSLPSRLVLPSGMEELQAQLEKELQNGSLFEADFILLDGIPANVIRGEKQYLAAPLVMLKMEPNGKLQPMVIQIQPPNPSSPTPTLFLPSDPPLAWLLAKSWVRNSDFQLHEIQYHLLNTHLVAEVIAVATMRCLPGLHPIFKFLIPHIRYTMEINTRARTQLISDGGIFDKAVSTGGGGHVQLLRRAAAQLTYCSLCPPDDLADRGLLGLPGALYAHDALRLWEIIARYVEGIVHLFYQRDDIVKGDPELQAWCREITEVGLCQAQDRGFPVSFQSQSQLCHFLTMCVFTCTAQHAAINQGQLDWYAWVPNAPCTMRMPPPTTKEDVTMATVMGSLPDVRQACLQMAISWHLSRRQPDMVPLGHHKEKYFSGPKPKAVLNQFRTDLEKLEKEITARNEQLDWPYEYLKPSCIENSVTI
#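 Purified human 12hLO at 150 nM in 25 mM Hepes, 0.01% Triton X-100, pH 7.0, preincubated 15 min at room temperature with compound. Reaction started with 40 uM arachidonic acid, 30 min at room temperature. Hydroperoxide measured by Fe-xylenol orange, 573/405 nm absorbance ratio.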
# ELG1 DNA repair: inhibitors of ELG1-dependent DNA repair in HEK293T cells | AID 504467 | Potency, µM (doses to about 46.1 µM), inactives show at the highest dose activity change, negative = inhibition, most hits filed as inhibitors | 330,000 tested, 2.3% active | HEK293T ELG1-luciferase reporter, luminescence, 16 h; DNA damage induced by 5-fluorouridine; further: nearly all actives have a fitted effect of over 55% in size
#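 Quantitative HTS, concentration-response format. 2,000 cells/well co-treated with 5-fluorouridine and compound, 16 hr in 5% CO2 at 37 °C; ONE-Glo luminescence read after 30 min.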
# TDP1 cell noCPT: qHTS for Inhibitors of human tyrosyl-DNA phosphodiesterase 1 (TDP1): qHTS in cells in absence of CPT. DT40 Tdp1-/- hTDP1 cells, no CPT, ATP luminescence, 48 h. Potency, µM (doses to about 46.2 µM), for the others: at the top dose activity change, negative = growth inhibition, most hits filed as inhibitors. 420,000 tested, 15% active. AID 686978, 2013; further: nearly all actives have a fitted effect of over 55% in size
#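 Stably hTDP1-transfected Tdp1-null chicken DT40 cells were treated with library compounds minus camptothecin and grown for at least 48 hr at 37 °C, after which cellular ATP was quantified by luminescence.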
# DT40 TDP1 CPT: growth inhibition of DT40 Tdp1-/-;hTDP1 cells with camptothecin (screen for TDP1 inhibitors); chicken DT40 Tdp1-/-;hTDP1 cells + 20 nM CPT, ATP luminescence, 48 h; Potency, µM (highest dose often 46.2 µM), inactives show at the top dose activity change, negative = growth inhibition, actives largely listed as inhibitors; 420,000 tested, 12% active; AID 686979; further: nearly all actives have a fitted effect of over 55% in size
#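 Chicken DT40 Tdp1-/- cells complemented with human TDP1, 400 cells/well, exposed to compounds plus 20 nM camptothecin for at least 48 h at 37 C; viability read as ATP content by CellTiter-Glo luminescence.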
# Numbers without * were called inactive; u = inconclusive; x = no result shown; [ ] = another dose, or the depositor's remark. Shown are actives, neighbours in structure and some others; about 15% of the full set was active somewhere. The call rests on the fitted dose curve; in most records, active means well fitted curve in the direction sought with a large enough effect; inconclusive means small, poorly fitted or top-dose-only effect, or another doubt; inactive means no such curve, though single readings can be large; an effect the other way counts as inactive or inconclusive. On the % scale 0 is the no-effect control and ±100 the full control effect; potency means the concentration at half of the fitted maximal effect.
SMILES,VP16 counter,RORgamma inh,12-LOX inh,ELG1 DNA repair,TDP1 cell noCPT,DT40 TDP1 CPT
CCN(C[C@H]1N[C@@](Cc2ccccc2)(C(=O)OC)[C@H]2C(=O)N(Cc3ccccc3)C(=O)[C@@H]12)S(=O)(=O)c1ccc(C)cc1,x,x,-16.7%,u,20.6µM*,16.4µM*
O=C1C(Cc2ccccc2)Nc2ncnc(N3CCN(c4ccccc4)CC3)c2N1Cc1ccccc1 (configuration not stated),x,x,1.8%,1.9%,18.4µM*,u
CC(C)N1C(=O)C2(CCCC2)C1C(=O)NCCN1CCCCC1 (configuration not stated),x,x,32.1%,x,x,x
Cc1onc(-c2ccccc2Cl)c1C(=O)Nc1ccc2c(c1)OCO2,3.3%,2.1%,263.0%,5.7%,-5.4%,-14.5%
O=C(O)C12CC3(Br)CC(Br)(CC(Br)(C3)C1)C2,x,x,-18.1%,x,x,x
CCc1ccc(CN(Cc2ccco2)C(=O)COc2ccccc2Cl)cc1,x,x,0.0%,x,23.1µM*,u
COc1ccc(CCNC(=O)c2ccc(CNS(=O)(=O)c3cccc(Cl)c3)cc2)cc1OC,-2.9%,26.7%,3.7%,23.1µM*,23.1µM*,u
CCCC(=O)Nc1c2c(nn1-c1ccccc1)CSC2,8.1%,-19.2%,2.8%,0.0%,-19.6%,2.9%
NC(COCc1ccccc1)c1csc(Nc2ncccn2)n1 (configuration not stated),x,x,17.0%,x,u,-5.7%
O=C(CSc1n[nH]c(-c2cc(Br)ccc2O)n1)N1CCCCC1,x,x,52.2%,x,x,x
COCc1ccc2c(c1)c(OC(C)(C)C(=O)N1CC(O)C1)nn2CCC(C)C,x,x,12.5%[176 µM],x,x,x
O=C1N[C@@H](Cc2ccccc2)COC(=O)[C@@H](Cc2ccc(F)cc2)CC/C=C/C[C@H]1CC(=O)N(CCO)Cc1ccccc1,x,x,u,u,6.51µM*,u
COc1ccc(/C=C(\C#N)C(=O)OCC(=O)Nc2ccc(-c3nc4ccc(C)cc4s3)cc2)cc1,2µM*,0.501µM*,-8.3%,u,-3.6%,u
Cc1ccc(C(=O)NC(=S)Nc2ccc(NC(=O)c3cccs3)cc2)cc1[N+](=O)[O-],6.31µM*,6.31µM*,1.3%,u,3.66µM*,8.2µM*
COC(=O)/C=C/c1cccc([C@H]2[C@@H]3C=CC[C@@H](C)[C@@H]3C(=O)N2Cc2ccccc2)c1,7.1%,-17.1%,u,4.3%,16.4µM*,23.1µM*
Cc1ccc(S(=O)(=O)Nc2ccccc2-c2ccccc2NS(=O)(=O)c2ccc(C)cc2)cc1,-24.1%,3.2%,0.0%,u,u,u
O=C(c1ccc(F)cc1Cl)N1CCC2(CC1)NC(=O)N(c1ccccc1Cl)N2,x,x,1.41µM*,x,x,x
O=C(N/N=C/c1ccc2c(c1)OCO2)c1cc(-c2ccco2)nc2ccccc12,x,x,-23.8%,0.7%,7.31µM*,9.2µM*
COc1ccccc1CNC(=O)c1oc2ccccc2c1C,-1.0%,8.9%,1.3%,13.6%,-11.6%,-28.6%
CCCCn1c(N)c(C(=S)NC(=O)CC(C)(C)C)c(=O)n(C)c1=O,0.708µM*,1.26µM*,u,-13.6%,u,u
Cc1ccc(-c2csc(Nc3ccc(O)c(C(=O)O)c3)n2)cc1,x,x,35.5µM*,x,x,x
COc1cc(/C=N/Nc2nc(N3CCCC3)nc(N3CCCC3)n2)ccc1OCc1ccccc1F,2.6%,u,0.0%,u,20.6µM*,16.4µM*
COCC(=O)N/N=C/c1c(C)[nH]n(-c2ccccc2)c1=O,u,0.631µM*,-22.9%,u,16.4µM*,18.4µM*
S=c1[nH]nc(-c2cccnc2)n1/N=C/c1ccco1,-4.1%,u,-22.0%,0.6%,3.9%,-7.1%
COc1cccc(-n2cc(C(=O)NCCc3cccc(C)c3)c3ccccc3c2=O)c1,x,x,-19.8%,x,18.4µM*,u
SMILES,VP16 counter,RORgamma inh,12-LOX inh,ELG1 DNA repair,TDP1 cell noCPT,DT40 TDP1 CPT
Cc1cc(C)c(NC(=O)CN2C(=O)c3cccnc3Sc3ccccc32)c(C)c1,x,x,0.9%,x,-30.6%,u
COc1ccc(COc2cc(-c3cccc(OC)c3)nc3ccc(NC(=O)c4ccc(N(C)C)cc4)cc23)cc1,0.7%[40.7 µM],3.2%[40.7 µM],x,u,3.66µM*,3.66µM*
CC1(C(=O)NCCc2ccccc2)Cc2c(-c3ccc4c(c3)OCO4)ccnc2O1 (configuration not stated),x,x,1.6%,x,2.91µM*,u
COc1ccccc1C(CC(=O)Nc1ccc(C)c(C)c1)c1ccc(OC(C)C)cc1 (configuration not stated),0.7%,u,-7.6%,-19.1%,20.6µM*,u
O=C(NC1CCCCC1)C1CCCN(S(=O)(=O)c2cccc3cccnc23)C1 (configuration not stated),-2.0%,u,2.3%,u,u,u
CCOc1ccc(S(=O)(=O)N(CC)CC)cc1N,-1.2%,-13.2%,-7.0%,14.1%,-24.9%,1.3%
CCOc1ccc(NC(=O)C(C)Sc2ncnc3nc[nH]c23)cc1 (configuration not stated),x,x,-3.0%,x,x,x
O=C(Cc1ccc(Cl)cc1)Nc1cccc(-c2nnc(-c3ccco3)o2)c1,-21.6%,-36.8%,-4.1%,-1.0%,u,u
CCCn1c(N/N=C\C=C\c2ccccc2)nc2c1c(=O)[nH]c(=O)n2C,-20.8%,31.2%,-15.1%,u,16.4µM*,14.6µM*
CC1(Cc2ccc(Cl)cc2)C(=O)Nc2ccc(-c3ccc(F)c(Cl)c3)cc21 (configuration not stated),x,x,-23.9%,x,u,u
Cc1cc([N+](=O)[O-])nn1CC(=O)Nc1ccc(F)cc1,-16.8%,-30.8%,-9.3%,0.5%,-0.6%,-8.6%
Cc1ccc(S(=O)(=O)/N=C2/NC(=O)/C(=C/c3cc([N+](=O)[O-])ccc3O)S2)cc1,0.0%,-4.0%,10µM*,0.0%,2.5%,1.8%
Cc1ccnc(NC(=O)Nc2ccc(Br)cc2Cl)c1,-16.1%,-1.4%,-0.7%,u,-55.6%,u
CC(C)CC(=O)NCc1cccs1,x,x,8.9%,x,x,x
COC(=O)c1ccc(CSc2nc3ccccc3[nH]2)o1,u,35.1%,-19.1%,0.0%,-8.4%,-24.1%
Oc1c(/C=N/Nc2cccc3cccnc23)ccc2ccccc12,u,12.6µM*,-11.8%,u,u,u
Cc1sc(NC(=O)CSc2nc(O)cc(=O)[nH]2)nc1-c1ccccc1,4.8%,-1.3%,-20.8%,1.4%,-21.3%,-1.4%
